KB-V1 cytotox: qHTS assay for MDR1-selective chemotherapeutics: Primary screen using the drug-selected MDR subline cells KB-V1; hit rate 3.4% among 400,000; Potency, µM (top dose mostly 46.1 µM), most hits filed as cytotoxic; KB-V1 MDR cells viability, CellTiter-Glo, 72 h; AID 1347076, 2019; further: nearly all actives have a fitted effect of over 60% in size
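KB-V1 MDR subline cells in DMEM (phenol-red free, 10% FBS) exposed to compounds in qHTS concentration series for 72 h at 37 degrees C. Viability read by CellTiter-Glo luminescence; concentration-effect curves fitted after normalization and correction.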
ELG1 DNA repair: qHTS screen for small molecules that inhibit ELG1-dependent DNA repair in human embryonic kidney (HEK293T) cells expressing luciferase-tagged ELG1; HEK293T ELG1-luciferase reporter, luminescence, 16 h; DNA damage induced by 5-fluorouridine; Potency, µM (doses to about 46.1 µM), actives largely listed as inhibitors; hit rate 2.3% among 330,000; AID 504467, 2011; further: nearly all actives have a fitted effect of over 55% in size
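Luminescence from the luciferase reporter, measured 30 min after ONE-Glo reagent at room temperature, was the read-out. Beforehand, 2,000 cells per well were exposed for 16 hr at 37 °C to 5-fluorouridine together with compound or vehicle.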
KB-3-1 cytotox: qHTS assay for MDR1-selective chemotherapeutics: Primary screen using the parental adenocarcinoma cell KB-3-1. Potency, µM (top dose mostly 46.1 µM), actives largely listed as cytotoxic. AID 1347075, 2019. KB-3-1 viability, CellTiter-Glo ATP luminescence, 72 h. hit rate 1.4% among 400,000; further: nearly all actives have a fitted effect of over 60% in size
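Screening of KB-3-1 cells (DMEM, 10% FBS, phenol-red free) ran from lowest to highest compound concentration; after 72 h at 37 °C viability was read luminescently and curves fitted.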
SW480 rerep: A quantitative high throughput screen for small molecules that induce DNA re-replication in SW480 colon adenocarcinoma cells | SW480 DNA re-replication, Hoechst DNA content imaging, 48 h | Potency, µM (doses to about 46.1 µM), actives largely listed as activators | hit rate 1.8% among 340,000; further: nearly all actives have a fitted effect of over 55% in size
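Cells (250 per well) received 23 nL compound or DMSO by pin tool and were kept 48 hr at 37 C, 5% CO2. Nuclei were then stained with Hoechst for 40 min and scanned for DNA content.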
MCF10A rerep: A quantitative high throughput screen for small molecules that induce DNA re-replication in MCF 10a normal breast cells | MCF 10A DNA re-replication, Hoechst nuclear intensity, 48 h | hit rate 2.9% among 350,000 | Potency, µM (highest dose often 46.1 µM), actives largely listed as activators; further: nearly all actives have a fitted effect of over 50% in size
Each line names hits and unclear results; the compound was inactive in the other large screens. Most compounds without a hit are left out; they make up all but 8.2% or so of the library. The call rests on the fitted dose curve; in most records, active means well fitted curve in the direction sought with a large enough effect; inconclusive means small, poorly fitted or top-dose-only effect, or another doubt; inactive means no such curve, though single readings can be large; an effect the other way counts as inactive or inconclusive.

Cc1ccc(-c2cnn(-c3cccc(C(F)(F)F)c3)c2N)cc1	KB-V1 cytotox 16µM, ELG1 DNA repair inconclusive
Brc1ccc(-c2nnc3sc(CN4CCCCC4)cn23)cc1	none (no result: ELG1 DNA repair, SW480 rerep, MCF10A rerep)
O=C(NCCOc1ccccc1)c1ccccc1SCC(=O)N1CCCC1	none
CN(Cc1ccccc1)C(=O)c1ccccc1NC(=O)c1ccccc1	KB-V1 cytotox 23.1µM
Cc1cccnc1CCNCc1c(C(=O)N2C[C@@H](C)O[C@@H](C)C2)nc2ccc(Cl)cn12	KB-V1 cytotox inconclusive
Cc1cc2ccccn2c1C(=O)c1ccc(S(=O)(=O)N(C)C)cc1	KB-V1 cytotox inconclusive, ELG1 DNA repair 16.4µM, KB-3-1 cytotox inconclusive, SW480 rerep inconclusive
Nc1ccccc1C(=O)NNC1=C(C(=O)C(F)(F)F)CCC1	ELG1 DNA repair inconclusive, KB-3-1 cytotox inconclusive, SW480 rerep inconclusive
Cc1nn(-c2ccccc2)nc1CNC(=O)c1ncoc1-c1ccccc1	MCF10A rerep 23µM
COc1ccc(Nc2cc(C(=O)NCc3ccccc3)c3ccccc3n2)cc1	none (no result: ELG1 DNA repair, SW480 rerep, MCF10A rerep)
COc1cc2c(cc1OC)C(c1ccc(Br)cc1)N(C(=O)c1ccccc1C(=O)O)CC2 (centres undefined)	ELG1 DNA repair inconclusive, SW480 rerep inconclusive
O=S(=O)(c1ccc(Br)cc1)N1CCN(c2nc(-c3ccccc3)nc3ccccc23)CC1	none (no result: ELG1 DNA repair, SW480 rerep, MCF10A rerep)
CCOC(=O)c1ccc(-c2ccc(/C=C(\C#N)C(=O)NCC3CCCO3)o2)cc1 (centres undefined)	KB-V1 cytotox 16µM
COc1ccc(NC(=O)C2CCC(CNS(=O)(=O)c3ccc4c(c3)C(C)(C)C(=O)N4C)CC2)cc1 (centres undefined)	none (no result: ELG1 DNA repair, SW480 rerep, MCF10A rerep)
Cc1cccc(N2CCN(C(=O)c3c(C)nn(Cc4ccccc4Cl)c3C)CC2)c1C	KB-V1 cytotox inconclusive, ELG1 DNA repair 21µM, SW480 rerep inconclusive, MCF10A rerep 15µM
COc1ccc(OC2CCN(S(=O)(=O)c3ccc(C(C)=O)cc3)CC2)cc1	ELG1 DNA repair 21µM, MCF10A rerep inconclusive
CCOC(=O)N1CCC(n2c(SCC(=O)NCc3ccco3)nc3ccsc3c2=O)CC1	KB-V1 cytotox 2.1µM, ELG1 DNA repair inconclusive, KB-3-1 cytotox inconclusive
COc1cccc(/C=N/n2c(C)nc3ccccc32)c1OC	KB-V1 cytotox 12µM, ELG1 DNA repair inconclusive
CNc1cc2c(cc1S(=O)(=O)Nc1ccc(C)c(C)c1)CCC(=O)N2	none (no result: ELG1 DNA repair, SW480 rerep, MCF10A rerep)
COc1ccc(C(=O)NCCn2cc(SCC(=O)NCc3ccco3)c3ccccc32)cc1	KB-V1 cytotox inconclusive, ELG1 DNA repair inconclusive, KB-3-1 cytotox 16µM, SW480 rerep inconclusive
Cc1ccc(N(CC(O)Cn2c3ccccc3c3ccccc32)S(C)(=O)=O)c(C)c1 (centres undefined)	KB-V1 cytotox 13µM, KB-3-1 cytotox 23µM, MCF10A rerep inconclusive
CCCCCCC(C)OC(=O)c1ccccc1C(=O)O (centres undefined)	none
CCCN(CCC)CC(O)Cn1cc(/C=C/C(=O)c2ccccc2)c2ccccc21 (centres undefined)	KB-3-1 cytotox inconclusive, SW480 rerep inconclusive, MCF10A rerep 5.2µM
CC(C(=O)c1ccc(-c2ccccc2)cc1)[n+]1ccccc1 (centres undefined)	KB-3-1 cytotox inconclusive
CCCCNC(=O)C1(C)CCN1C(=O)c1cc(-c2cccs2)oc1C (centres undefined)	KB-3-1 cytotox inconclusive (no result: ELG1 DNA repair, SW480 rerep, MCF10A rerep)
CN(C(=O)CCCN1C(=O)c2ccccc2C1=O)C1CCCCC1	KB-V1 cytotox 12µM, ELG1 DNA repair inconclusive
COc1cc(C(=O)OCC(=O)Nc2ccc(SC(F)F)cc2)cc(OC)c1OC	KB-V1 cytotox 15µM, ELG1 DNA repair inconclusive
O=C(CNC(=O)c1ccccc1F)N/N=C/c1cccnc1	ELG1 DNA repair inconclusive
COc1cc2c(cc1OC)C(COc1cc(C)cc(C)c1)N(C(=O)c1ccc(S(=O)(=O)N3CCCC3)cc1)CC2 (centres undefined)	none (no result: ELG1 DNA repair, SW480 rerep, MCF10A rerep)
CCC(O)C1CCN(C(=O)c2cc(COc3ccc(F)cc3F)on2)CC1 (centres undefined)	none
COc1ccc(NC(=O)C2CCCO2)cc1 (centres undefined)	ELG1 DNA repair inconclusive

Screening results as filed in PubChem.
